Assay outcomes deposited in PubChem BioAssay by National Center for Advancing Translational Sciences (NCATS).
Compounds with a hit are over-represented: about 4.7% of the library has one in this group of screens.
ATXN2 expr inh – inhibitors of ATXN2 expression | HEK-293 ATXN2-luciferase reporter, luminescence, 24 h | Potency, µM (highest dose often 57 µM), for the others: top-dose activity change, negative = inhibition, hits mostly inhibitors | hit rate 0.72% among 360,000 | AID 1745845; further: potency means the concentration at half of the fitted maximal effect; on the % scale 0 is the no-effect control and ±100 the full control effect; nearly all actives have a fitted effect of over 55% in size
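ATXN2-luciferase reporter cells (luciferase flanked by upstream and downstream ATXN2 gene portions) were treated 24 h at 37 °C with compounds at up to 57 uM. SteadyGlo luminescence gave expression; GF-AFC fluorescence gave viability.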
TGFb inhibitor – inhibitors of TGF-b signaling; HepG2 CAGA-GFP TGF-b/SMAD3 reporter, GFP fluorescence, 18 h; TGF-beta stimulated, 500 pg/mL final; Potency, µM (titrated, usually from 46.1 µM), inactives show top-dose activity, negative = inhibition, usual class: inhibitors; hit rate 1.2% among 410,000; AID 588855; further: potency means the concentration at half of the fitted maximal effect; on the % scale 0 is the no-effect control and ±100 the full control effect; nearly all actives have a fitted effect of over 65% in size
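Inhibition was scored as loss of TGF-beta-induced (500 pg/mL final, 18 hours, 37 degrees C) GFP in HEPG2 cells carrying a CAGA-GFP reporter, in DMEM with 1% FBS. Well GFP was summed per cell; Activity was normalised to unstimulated and stimulated DMSO wells, then concentration-response fitting.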
HepG2 tox – kills HepG2 cells in TGF-b inhibitor counter-screen; HepG2 CAGA-GFP viability, ATP luminescence, 18 h; Potency, µM (titrated, usually from 46.1 µM), without a hit: top-dose activity change, negative = cytotoxicity, usual class: cytotoxic; hit rate 0.76% among 410,000; AID 588856; further: potency means the concentration at half of the fitted maximal effect
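CellTiter-Glo luminescence gave cytotoxicity after 18 hours at 37 degrees C. The cells were HepG2 CAGA-GFP in 1% FBS DMEM, stimulated with 500 pg/mL TGF-beta after compound addition. %Activity was normalised to no-cell wells (complete cell-killing) and DMSO (no toxicity), and curves were fitted and classified.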
ATXN viability – cell viability loss in ATXN counter-screen; S2 cells (HEK-293 line with an ATXN2-luciferase reporter) viability, CellTiter-Fluor protease fluorescence, 24 h; Potency, µM (series often up to 56.7 µM), hits mostly cytotoxic; hit rate 0.49% among 400,000; AID 651635; further: potency means the concentration at half of the fitted maximal effect; nearly all actives have a fitted effect of over 40% in size
DRD3 agonist – D3 dopamine receptor (human) agonism; AID 652048; hit rate 0.58% among 410,000; D3R DiscoveRx beta-arrestin cells, luminescence, 90 min; P35462; max activation, %; in the data active means max activation above about 30%; further: 0% is about no effect
Target sequence (P35462 whole entry, looked up): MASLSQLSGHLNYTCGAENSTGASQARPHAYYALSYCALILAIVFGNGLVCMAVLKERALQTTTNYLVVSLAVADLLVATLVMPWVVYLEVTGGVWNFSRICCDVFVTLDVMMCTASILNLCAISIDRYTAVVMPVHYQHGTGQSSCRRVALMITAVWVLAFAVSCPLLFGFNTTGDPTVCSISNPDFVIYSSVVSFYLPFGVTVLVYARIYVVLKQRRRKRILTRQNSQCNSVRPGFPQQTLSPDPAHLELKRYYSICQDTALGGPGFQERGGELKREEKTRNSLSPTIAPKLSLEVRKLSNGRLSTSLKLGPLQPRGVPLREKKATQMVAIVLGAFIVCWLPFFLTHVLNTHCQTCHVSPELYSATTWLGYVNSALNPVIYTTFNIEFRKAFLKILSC
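Agonist-mode cell screen: cells plated at 1500/well and incubated overnight at 37 °C, then exposed to library compounds for 90 min at 37 °C. Detection reagent was added for 30–60 min at room temperature, and luminescence was read.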
DRD3 antagonist – blocks the human D3 dopamine receptor; P35462; D3R cells, DiscoveRx beta-arrestin luminescence, antagonist mode; stronger effect = lower value; max response, negative = inhibition, %; hit rate 2.5% among 360,000; AID 652054; in the data active means max response below about -50%; inconclusive means no clear call, values can overlap the other calls; further: on the % scale 0 is the no-effect control and ±100 the full control effect
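Cells plated overnight at 1500 cells/well, then exposed to library compounds with dopamine controls for 90 minutes at 37 degrees C. DiscoveRx reagent added for 30–60 minutes at room temperature; luminescence read, quantitative HTS format.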
The depositor's hits bear a star; i = inactive; ? = inconclusive; · = no result shown; ! = a repeat was not active; [ ] = another dose, or the depositor's remark. Unless noted, the call rests on the fitted dose curve; in most records, active means well fitted curve in the direction sought with a large enough effect; inconclusive means small, poorly fitted or top-dose-only effect, or another doubt; inactive means no such curve, though single readings can be large; an effect the other way counts as inactive or inconclusive.

SMILES | ATXN2 expr inh | TGFb inhibitor | HepG2 tox | ATXN viability | DRD3 agonist | DRD3 antagonist
O=C(CN1CCN(c2ccc(O)cc2)CC1)Nc1ccc2c(c1)OCCO2 | -5.9%[11.3 µM] | -18.1% | -3.4% | ? | 30.2* | 4.1
COC(=O)c1ccc(C(=O)N2CCc3c(C(=O)NC(C)c4ccco4)c(OC)cc(=O)n3CC2)cc1 (stereo unspecified) | · | · | · | i | · | ·
COc1ccc(/C=N\NC(=O)COc2ccc(C(C)(C)C)cc2)cc1Cn1nc(C)cc1C | -38.2% | 5.62µM* | -63.3% | i | 1.7 | 15.5
COc1ccc(N2C(=O)CC(N3CCN(c4ccccc4F)CC3)C2=O)cc1 (stereo unspecified) | -4.2% | -2.0% | 0.2% | i | 4.4 | -65.5*
CCCc1cnc(Nc2nc(C(N)Cc3ccc(OC)cc3)cs2)nc1 (stereo unspecified) | ? | ? | 11.2µM* | ? | -6.2 | 0.0
Cc1cccc(C2c3[nH]c4ccccc4c3CCN2C(=O)c2ccc(=O)[nH]c2)n1 (stereo unspecified) | -6.0% | 25.2% | 38.3% | i | -0.6 | 10.4
CCN(CC)CCOC(=O)c1c(C)oc2ccc(O)cc12 | 5.9% | 8.2% | 4.7% | i | -15.3 | -71.6*
CCOC(=O)C1CCN(Cc2ccc(Cl)c(Cl)c2)CC1 | -22.2% | -6.3% | 4.7% | i | -37.7 | -85.0*
Cc1ccc(C(=O)COC(=O)C(Cc2c[nH]c3ccccc23)NC(=O)c2ccc(C(C)(C)C)cc2)cc1 (stereo unspecified) | · | 0.0% | -38.5% | · | -5.6 | ·
CN(C1=C(N2CCOCC2)C(=O)c2ccccc2C1=O)c1ccccc1 | 0.0% | 10µM* | -1.5% | ? | -3.0 | -14.1
OCCN1CCN(CC(O)COc2ccc(C34CC5CC(CC(C5)C3)C4)cc2)CC1 (stereo unspecified) | -27.2% | ? | 15.8µM* | i | -7.2 | -27.2
Cc1ccc(C)c(Cn2c(SCC(=O)NCc3ccccc3)nc3ccccc32)c1 | 6.9% | ? | -44.6% | i | -5.0 | ·
CCOC(=O)C(CC)(CC)C(=O)/C=C/c1cccc(Br)c1 | ? | 14.1µM* | -115.8% | ? | -10.7 | -1.8
CC1=CN2C(=N)/C(=C/c3ccc([N+](=O)[O-])o3)C(=O)N=C2S1 | -2.9% | -0.1% | -55.1% | · | -3.5 | -13.1
COc1cc2ncnc(Nc3cccc(Cl)c3)c2cc1OC | -13.8% | ? | -38.3% | · | · | ·
CC(C)CNC(=O)C1(C)CCCN1C(=O)C(C)(C)Oc1ccc(Cl)cc1 (stereo unspecified) | -2.7% | 4.0% | -5.0% | i | -21.3 | -100.4*
N/C(CC(=O)Nc1cc(C(F)(F)F)ccc1Cl)=N\O | · | 28.7% | 0.8% | i | -2.4 | -16.6
COCCNC(=O)c1cn(C2CCN(C3CCCC3)CC2)nn1 | · | · | · | i | · | ·
O=C(O)C1CCCC1 | · | -32.8% | -13.9% | · | · | ·
O=C(CP(=O)(c1ccccc1)c1ccccc1)N/N=C/c1cc(Br)cc(Br)c1O | 10µM* | -18.5% | -45.1% | i | -15.6 | ?
C=C1NN(Cc2ccc(OC)cc2)C(=O)N1c1ccccc1 | · | -0.2% | -2.0% | · | · | ·
CC(C)c1ccc(-c2noc(SCC(=O)N3CCCCC3C)n2)cc1 (stereo unspecified) | ? | -17.0% | -18.9% | ? | 0.2 | ·
CC(NC(=O)c1cc(F)ccc1F)c1nnc2n1CCN(Cc1ccco1)CC2 (stereo unspecified) | · | · | · | i | · | ·
Nc1ccccc1C(=O)NNC1=C(C(=O)C(F)(F)F)CCC1 | -38.4% | 13.1% | -33.5% | ? | 7.8 | -23.5
COc1ccccc1N1CCN(c2csc3ccc(Cl)cc3c2=O)CC1 | 7.7% | -12.6% | -7.5% | i | -22.2 | ·
SMILES | ATXN2 expr inh | TGFb inhibitor | HepG2 tox | ATXN viability | DRD3 agonist | DRD3 antagonist
O=Cc1ccc(I)cc1 | · | 2.3% | 11.1% | · | · | ·
O=C(NCc1nnc2n1CCN(Cc1cccc(C(F)(F)F)c1)CC2)c1ccncc1 | · | · | · | i | · | ·
O=c1c2c(-c3ccccc3)csc2ncn1/N=C/c1c2ccccc2cc2ccccc12 | 3.7% | 15.1% | -4.5% | i | 14.3 | 29.9
O=C(Nc1ccc(Br)cc1F)c1cnn2c1NC(=C1CC1)C=C2C(F)F | · | 25.1% | 21.5% | · | · | ·
CS(=O)(=O)N(CC(=O)Nc1ccc(CC#N)cc1)c1ccc(C23CC4CC(CC(C4)C2)C3)cc1 | -27.8% | 7.08µM* | -38.4% | ? | -1.5 | 2.3
CCc1ccc(OCC(=O)NC(NC(=S)Nc2ccccc2C)C(Cl)(Cl)Cl)cc1 (stereo unspecified) | ? | ? | -102.0% | ? | -20.2 | -56.5*
CCOc1ccc(-n2c(SCC(N)=O)nc3c(oc4ccccc43)c2=O)cc1 | -19.2% | ? | -13.8% | ? | 4.7 | ·
Cc1ccnc(Nc2nc(-c3ccc(O)c(O)c3)cs2)c1 | 26.2% | 14.1µM* | -41.3% | ? | 6.9 | -13.3
COc1ccc(CC(N)c2csc(NC(=O)c3cc(C(C)(C)C)oc3C)n2)cc1 (stereo unspecified) | ? | ? | -102.7% | 28.2µM* | 8.7 | 8.4
CC(=O)Nc1cc(-c2cccc(F)c2)cn2c(-c3ccc(F)c(Cl)c3)cnc12 | -29.6% | 17.8µM* | -46.3% | ? | 5.5 | 43.8
Cc1cc(C(=O)N2CCOc3ccc(CN4CCC(Oc5cccnc5)CC4)cc3C2)c(C)o1 | · | · | · | i | · | ·
COc1ccc(NC(=O)c2cnc3sccn3c2=O)cc1 | 16.2% | -8.9% | -7.2% | i | 4.8 | -52.5*
CCc1oc2ccccc2c1C(=O)c1cc(I)c(O)c(I)c1 | 5.1% | · | · | i | 8.6 | ·
N#C/C(=C\c1cccc([N+](=O)[O-])c1)C(=O)NCc1ccc(Cl)cc1 | 23.8µM* | ? | -27.9% | ? | -2.8 | -13.7
CCN(CC)C(=O)Cn1c(=O)n(CCCCCC(=O)Nc2ccccc2)c(=O)c2sccc21 | 7.0% | ? | 3.16µM*! | i | -9.9 | -4.0
Cc1ccc(-n2c(C)cc(C(=O)CSc3n[nH]c(N)n3)c2C)cc1 | 44.1% | -30.1% | -4.4% | i | 38.6* | 32.7
CC(=O)O[C@@H]1[C@@H](O)CN[C@@H]1Cc1ccccc1 | · | ? | -17.8% | · | · | ·
COCCNC(=O)C1CCCN(S(=O)(=O)c2ccc3c(ccn3C)c2)C1 (stereo unspecified) | -0.1% | -18.9% | 2.6% | i | 9.0 | ·
CNC(=O)Nc1ccc(-c2nc(N3CC4CCC(C3)O4)c3cnn(C4CCC5(CC4)OCCO5)c3n2)cc1 | -15.7% | · | · | · | · | ·
CCCCOc1nnc(-c2ccc(OCC)cc2)c2ccccc12 | -0.5% | -14.3% | -4.2% | i | 15.4 | ·
C[C@H](NC(=O)c1nc[nH]c1C(=O)NC(c1ccccc1)c1ccccc1)C(=O)OC(C)(C)C | ? | ? | -77.4% | ? | 0.0 | -56.3*
